In PubChem BioAssay AID1159580 (chemical genetic matrix, 2015):
Screen size: about 5,500 compounds; about 2,000 (36%) were called active. Roughly 18% stayed inconclusive and do not appear here. This is one part of the list. Unmarked numbers belong to inactive results. No stated cut-off is given here; in the data, active means normalized growth mostly below about 0.91 (no sharp cut-off); inconclusive means no clear call, values can overlap the other calls; inactive means mostly above about 0.92.

Assay: chemical genetic growth profiling, strain panel (AID 1159580);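 further: tested at 20 µM; growth read once vehicle control cultures reached saturation at 30 °C; 1 = growth at the plate median or of vehicle wells; lower values mean less growth of the strain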
Conditions: growth OD
[1] = S. cerevisiae deletion strains, locus YAL013W, strain DEP1, hits give low values
[2] = S. cerevisiae deletion strains, locus YBR229C, strain ROT2, hits give low values
[3] = S. cerevisiae deletion strains, locus YCL061C, strain MRC1, hits give low values
[4] = S. cerevisiae deletion strains, locus YDL101C, strain DUN1, hits give low values
[5] = S. cerevisiae deletion strains, locus YDL134C, strain PPH21, hits give low values
[6] = S. cerevisiae deletion strains, locus YDR150W, strain NUM1, hits give low values
[7] = S. cerevisiae deletion strains, locus YEL061C, strain CIN8, hits give low values
[8] = S. cerevisiae deletion strains, locus YGR078C, strain PAC10, hits give low values
[9] = S. cerevisiae deletion strains, locus YGR229C, strain SMI1, hits give low values
[10] = S. cerevisiae deletion strains, locus YHR030C, strain SLT2, hits give low values
[11] = S. cerevisiae deletion strains, locus YHR087W, strain rtc3, hits give low values
[12] = S. cerevisiae deletion strains, locus YJR043C, strain POL32, hits give low values
[13] = S. cerevisiae deletion strains, locus YJR075W, strain HOC1, hits give low values
[14] = S. cerevisiae deletion strains, locus YLR039C, strain RIC1, hits give low values
[15] = S. cerevisiae deletion strains, locus YLR058C, strain SHM2 (second series), hits give low values
[16] = S. cerevisiae deletion strains, locus YLR085C, strain ARP6, hits give low values
[17] = S. cerevisiae deletion strains, locus YLR262C, strain YPT6, hits give low values
[18] = S. cerevisiae deletion strains, locus YML094W, strain GIM5, hits give low values
[19] = S. cerevisiae deletion strains, locus YMR219W, strain ESC1, hits give low values
[20] = S. cerevisiae deletion strains, locus YMR263W, strain SAP30, hits give low values
[21] = S. cerevisiae deletion strains, locus YNL153C, strain GIM3, hits give low values
[22] = S. cerevisiae deletion strains, locus YNL298W, strain CLA4 (second series), hits give low values
[23] = S. cerevisiae deletion strains, locus YNL322C, strain KRE1, hits give low values
[24] = S. cerevisiae deletion strains, locus YNR030W, strain Alg12, hits give low values
[25] = S. cerevisiae deletion strains, locus YOL006C, strain TOP1, hits give low values
[26] = S. cerevisiae deletion strains, locus YPL055C, strain LGE1, hits give low values
[27] = S. cerevisiae deletion strains, locus YPL241C, strain CIN2, hits give low values
[28] = S. cerevisiae deletion strains, locus YPR135W, strain CTF4, hits give low values
[29] = S. cerevisiae deletion strains, locus YMR307W, strain GAS1, hits give low values

With `CCc1nnc(N=CNO)s1` the normalized growth [1] was 0.956, the normalized growth [2] was 0.846 (active) and the normalized growth [3] was 0.913. The normalized growth [4] was 0.932, the normalized growth [5] was 0.989 and the normalized growth [6] was 0.978. The normalized growth [7] was 0.843 (active), the normalized growth [8] was 0.973 and the normalized growth [9] was 0.992. For the same molecule, the normalized growth [10] was 0.573 (active), the normalized growth [11] was 0.79 (active) and the normalized growth (S. cerevisiae deletion strains, locus YJL187C, strain SWE1, hits give low values) was 0.817 (active). For the same molecule, the normalized growth [12] was 0.97, the normalized growth [13] was 0.809 (active) and the normalized growth [14] was 0.967. It also gave a normalized growth [15] of 1, a normalized growth [16] of 0.803 and a normalized growth [17] of 0.947. For the same molecule, the normalized growth [18] was 0.855 (active), the normalized growth [19] was 0.879 (active) and the normalized growth [20] was 0.968. The normalized growth [21] was 0.965, the normalized growth [22] was 0.823 (active) and the normalized growth [23] was 1.01. The normalized growth [24] was 0.944, the normalized growth [25] was 0.465 (active) and the normalized growth [26] was 0.909. For the same molecule, the normalized growth [27] was 0.99 and the normalized growth [28] was 0.795.

In the case of `CCOC(=O)Cc1csc(N=CNO)n1`, the normalized growth [1] is reported as 1.01, the normalized growth [2] is reported as 1.02 and the normalized growth [3] is reported as 1.01. For the same molecule, the normalized growth [4] was 1, the normalized growth [5] was 1.02 and the normalized growth [6] was 0.892. The normalized growth [7] was 1.01, the normalized growth [8] was 1.02 and the normalized growth [9] was 0.997. For the same molecule, the normalized growth [10] was 0.999, the normalized growth [11] was 1.04 and the normalized growth [12] was 0.989. It also gave a normalized growth [13] of 1.05, a normalized growth [14] of 0.992 and a normalized growth [15] of 1.02. For the same molecule, the normalized growth [16] was 1.03, the normalized growth [17] was 0.951 and the normalized growth [18] was 1.02. The normalized growth [19] was 1.02, the normalized growth [20] was 0.999 and the normalized growth [29] was 1.03. The normalized growth (S. cerevisiae deletion strains, locus YNL128W, strain TEP1, hits give low values) was 0.999, the normalized growth [21] was 1.01 and the normalized growth [22] was 1.05. For the same molecule, the normalized growth [23] was 1.01, the normalized growth [24] was 1.03 and the normalized growth [26] was 1.02. For the same molecule, the normalized growth [27] was 1.02, the normalized growth [28] was 1.04 and the normalized growth (S. cerevisiae strains, strain wild type, hits give low values) was 1.03.

For `Cc1oc(C(C)(C)C)cc1C(=O)Nc1ccc([N+](=O)[O-])cc1`, the normalized growth [1] was 0.903 (active), the normalized growth [2] was 0.976 and the normalized growth [3] was 0.984. The normalized growth [4] was 1.03, the normalized growth [6] was 0.786 (active) and the normalized growth [7] was 0.911. The normalized growth [8] was 0.98, the normalized growth [10] was 0.584 (active) and the normalized growth [11] was 0.958. The normalized growth [12] was 0.966, the normalized growth [13] was 0.974 and the normalized growth [14] was 0.678 (active). For the same molecule, the normalized growth [15] was 0.992, the normalized growth [16] was 0.813 and the normalized growth [17] was 0.786 (active). The normalized growth [18] was 0.873, the normalized growth [19] was 0.997 and the normalized growth [20] was 0.943. For the same molecule, the normalized growth [29] was 0.752, the normalized growth [21] was 0.998 and the normalized growth [22] was 0.788 (active). The normalized growth [23] was 0.996, the normalized growth [24] was 0.816 (active) and the normalized growth [25] was 0.88. The normalized growth [26] was 0.688 (active), the normalized growth [27] was 0.997 and the normalized growth [28] was 0.484 (active).
